Bioassay records: PubChem, National Center for Advancing Translational Sciences (NCATS)
KinaseGlo FLuc = blocks Kinase-Glo luciferase, a counter-screen artifact. Potency, µM (series often up to 38.3 µM), most hits filed as inhibitors. 0.28% of 200,000 active. Kinase-Glo luciferase, ATP luminescence, 8 min; note: nearly all actives have a fitted effect of over 60% in size
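Compound is pinned into ATP-containing buffer (10 uM ATP, imidazole pH 7.2, 7 mM MgCl2). Kinase-Glo luciferase reagent is then added. Light output is recorded following an 8-min room-temperature incubation.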
HPGD block = HPGD (human) dehydrogenase inhibition; P15428; purified HPGD, NADH fluorescence kinetic, PGE2 substrate; Potency, µM, hits mostly inhibitors; 4.3% of 150,000 active; active = well fitted inhibition curve with a large enough effect, not every such curve was filed as active; inconclusive = small, poorly fitted or top-dose-only effect, or another doubt; inactive = no such curve, though single readings can be large or run the other way
Target sequence (P15428 whole entry, looked up): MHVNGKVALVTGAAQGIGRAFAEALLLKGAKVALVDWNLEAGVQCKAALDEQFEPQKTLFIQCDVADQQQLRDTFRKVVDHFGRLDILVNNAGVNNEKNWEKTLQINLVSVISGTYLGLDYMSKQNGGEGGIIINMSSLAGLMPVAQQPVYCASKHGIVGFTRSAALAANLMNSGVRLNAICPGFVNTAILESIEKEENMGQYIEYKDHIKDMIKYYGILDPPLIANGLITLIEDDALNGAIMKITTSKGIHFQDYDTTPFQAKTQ
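20 nM HPGD preincubated 15 min at room temperature with compound in 50 mM Tris-HCl pH 8, 0.01% Tween 20. Started with 1 mM NAD+ and 30 uM prostaglandin E2; NADH fluorescence (360/450 nm) read 5 times over 30-s intervals, last minus first.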
IMPase Li cell = cell-permeable IMPase inhibitors with lithium potentiation | CHO-M1 cells, IP1 TR-FRET (IP-One), carbachol + lithium | Potency, µM (top dose mostly 59.4 µM), usual class: inhibitors | 0.35% of 210,000 active;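 note: IP1 builds up when IMPase is blocked and the TR-FRET signal falls; nearly all actives have a fitted effect of over 50% in size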
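CHO-M1, 2000 cells/well, 16–30 h culture; cpd + low Li+, 30 min 37C; lysis with d2-IP1/Eu-anti-IP1 Ab, 10 min RT; TR-FRET 665/620 ratio and 620 channel; AC50 via Hill.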
Lamin A splicing = changes lamin A minigene splicing in HeLa cells | HeLa LMNA splicing GFP/RFP minigene ratio, 48 h | Potency, µM (doses to about 46.1 µM), actives largely listed as inhibitors | 0.01% of 200,000 active; active = well fitted inhibition curve with a large enough effect in the signal ratio, with a control signal flat, not every such curve was filed as active; inconclusive = small, poorly fitted or top-dose-only effect, or effect the other way, or a change in a side signal; the % refers to the signal ratio
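Read-out is the ratio of GFP to DsRed2 object intensity, acquired by 488 nm laser-scanning cytometry on HeLa lamin A-EGFP minigene reporter cells. Compound incubation 48 hrs at 37 °C in Opti-MEM with 2% FBS; DMSO 0.5% final.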
ALDH1A1 block = blocks purified human ALDH1A1 activity; P00352; Purified ALDH1A1, NADH fluorescence, propionaldehyde substrate; Potency, µM (highest dose often 75.3 µM), usual class: inhibitors; 7.3% of 220,000 active; active = well fitted inhibition curve with a large enough effect, not every such curve was filed as active; inconclusive = small, poorly fitted or top-dose-only effect, or another doubt; inactive = no such curve, though single readings can be large or run the other way
Target sequence (P00352 whole entry, looked up): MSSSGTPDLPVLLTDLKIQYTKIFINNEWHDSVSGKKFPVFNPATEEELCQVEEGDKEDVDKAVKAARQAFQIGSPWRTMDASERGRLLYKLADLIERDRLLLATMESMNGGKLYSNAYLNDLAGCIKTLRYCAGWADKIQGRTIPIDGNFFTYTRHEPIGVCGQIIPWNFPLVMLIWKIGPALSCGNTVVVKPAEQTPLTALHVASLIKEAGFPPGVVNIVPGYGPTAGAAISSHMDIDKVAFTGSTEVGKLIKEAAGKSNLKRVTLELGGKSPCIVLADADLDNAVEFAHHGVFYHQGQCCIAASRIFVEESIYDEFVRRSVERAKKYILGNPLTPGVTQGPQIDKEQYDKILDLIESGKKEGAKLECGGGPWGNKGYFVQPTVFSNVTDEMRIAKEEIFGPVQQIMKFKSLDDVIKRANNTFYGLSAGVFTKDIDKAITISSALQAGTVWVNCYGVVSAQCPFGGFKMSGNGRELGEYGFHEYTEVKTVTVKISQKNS
Of the large screens only hits and unclear results are named; the others gave an inactive call. This is a sample that favours compounds with a hit; in the whole collection about 9% have one here. Unless noted, calls come from the whole dose curve; as a rule, active = well fitted curve in the direction sought with a large enough effect; inconclusive = small, poorly fitted or top-dose-only effect, or another doubt; inactive = no such curve, though single readings can be large; an effect the other way counts as inactive or inconclusive.

CC(C)Oc1ccc(C(CC(=O)NCc2ccco2)c2ccccc2)cc1 (stereo not drawn)	HPGD block 11µM, ALDH1A1 block inconclusive
COc1ccccc1CNC(=O)C1CCCN1S(=O)(=O)c1cccc2cccnc12 (stereo not drawn)	HPGD block 22µM, ALDH1A1 block inconclusive
COc1ccc(C)cc1NC(=O)COC(=O)c1ccc([N+](=O)[O-])o1	none (no result: HPGD block)
CCCCOc1ccc(C(=O)N2CCCCCC2)cc1	HPGD block 0.79µM, ALDH1A1 block inconclusive
O=C(Nc1sc2c(c1C(=O)O)CCC2)c1ccccc1	HPGD block 18µM, Lamin A splicing inconclusive
CCOC(=O)C1(CC2CCCCO2)CCN(Cc2ccccc2-c2ccco2)CC1 (stereo not drawn)	Lamin A splicing inconclusive (no result: HPGD block)
COc1ccc(CCC(=O)NC2=NCCS2)cc1OC	none
CCCCC1=CC2=C(OC(C)=O)C(=O)C(C)(OC(=O)C3CCCC3)C(=O)C2=CO1 (stereo not drawn)	none (no result: Lamin A splicing)
COc1cccc(C(c2sc3nc(C)nn3c2O)N2CCc3ccccc3C2)c1 (stereo not drawn)	HPGD block 11.2µM, ALDH1A1 block inconclusive
Clc1ccccc1Cn1nnc2c(NCC3CC3)ncnc21	Lamin A splicing inconclusive, ALDH1A1 block inconclusive
COC(=O)C1=C(C)N(CCc2ccccc2)C(=O)C1(NS(=O)(=O)c1ccc(NC(C)=O)cc1)C(F)(F)F (stereo not drawn)	ALDH1A1 block 20µM
CCCCOc1cccc(C(=O)NC(=S)Nc2cccc(NC(=O)c3ccccc3Cl)c2)c1	ALDH1A1 block 2µM
O=C(CSc1nnc(Nc2ccccc2)s1)Nc1cccc(S(=O)(=O)N2CCCCC2)c1	Lamin A splicing inconclusive
O=C(c1cccc(Oc2ccc([N+](=O)[O-])cc2Cl)c1)N1CCCCC1	ALDH1A1 block inconclusive (no result: HPGD block, Lamin A splicing)
COC(=O)c1ccc(C(=S)N2CCOCC2)cc1	HPGD block 28µM, ALDH1A1 block 10µM
CN(C)S(=O)(=O)c1ccc(C(=O)N2CCOCC2)cc1	none
O=C(CN1C(=O)CC(c2ccco2)Sc2ccccc21)NCC1CCCO1 (stereo not drawn)	ALDH1A1 block 10µM
[O-][n+]1c2c(c3c4non(O)c4ccc31)CCCC2	HPGD block 7.9µM, Lamin A splicing inconclusive
COC(=O)c1cc(N2C(=O)C3C(C2=O)C2(C)C=CC3(C)O2)ccc1Cl (stereo not drawn)	HPGD block 2.8µM, Lamin A splicing inconclusive, ALDH1A1 block 0.11µM
CN(C)c1ccc(C(=S)N2CCOCC2)cc1	ALDH1A1 block inconclusive
Cc1n[nH]c(=S)n1/N=C/c1ccc(-c2ccccc2[N+](=O)[O-])o1	HPGD block 14µM, ALDH1A1 block 14µM
COc1ccc(C2=Nc3ccccc3OC2)cc1	Lamin A splicing inconclusive, ALDH1A1 block 22.4µM
C=CCN(CC=C)C(=S)NC(=O)c1ccc(-c2ccccc2)cc1	HPGD block inconclusive, Lamin A splicing inconclusive, ALDH1A1 block inconclusive
Cc1ccc(CCNC(=O)C2CCN(S(=O)(=O)c3ccc4c(ccn4C)c3)CC2)cc1	none (no result: KinaseGlo FLuc, HPGD block, IMPase Li cell, ALDH1A1 block)
C=COCCNC(=S)Nc1ccccc1	Lamin A splicing inconclusive (no result: HPGD block)
O=C(CCCC(=O)N1CCc2ccccc21)N1CCc2ccccc21	none
Cc1ccccc1C(=O)NCc1ccc2c(c1)CCN2C(=O)c1ccccc1	none (no result: KinaseGlo FLuc, HPGD block, IMPase Li cell, ALDH1A1 block)
CCC(C)(C(=O)NC1CCCC1)N(Cc1cccs1)C(=O)c1ccc2c(c1)OCO2 (stereo not drawn)	none
Cc1csc(/N=C/c2ccc([N+](=O)[O-])cc2)n1	ALDH1A1 block 11µM
CCN1CCN(CCCOc2ccccc2-c2ccccc2)CC1	ALDH1A1 block 11µM (no result: HPGD block, Lamin A splicing)
CCC(CC)NC(=O)COC(=O)c1cc(Br)ccc1Cl	HPGD block 31.6µM
O=C(C1COc2ccccc2O1)N1CCc2ccccc2C1 (stereo not drawn)	HPGD block 7.1µM, ALDH1A1 block inconclusive
COc1ccc(OCC(=O)Sc2ccc(C)cc2)cc1	HPGD block 14µM, ALDH1A1 block inconclusive
O=C(Nc1sc2c(c1C(=O)O)CCC2)c1cccs1	HPGD block 25µM, Lamin A splicing inconclusive, ALDH1A1 block inconclusive
O=C(NCCc1c[nH]c2ccccc12)/C(=C/c1cccnc1)NC(=O)c1ccco1	ALDH1A1 block inconclusive (no result: HPGD block, Lamin A splicing)
CC(NS(=O)(=O)c1ccc(Br)cc1)C(=O)NCc1ccco1 (stereo not drawn)	ALDH1A1 block inconclusive (no result: HPGD block)
COc1cccc(/C=C/C(=O)NCc2cn3cc(Cl)ccc3n2)c1	Lamin A splicing inconclusive, ALDH1A1 block inconclusive (no result: HPGD block)
O=C(CCNC(=O)c1ccccc1)OCC(=O)c1ccccc1	none (no result: HPGD block, Lamin A splicing)
CN(C)CCN1C(=O)C(O)=C(C(=O)c2cc3ccccc3o2)C1c1ccccn1 (stereo not drawn)	IMPase Li cell inconclusive
O=c1c(-c2cc(O)c(O)c(O)c2)coc2cc(O)c(O)c(O)c12	HPGD block 7.1µM, ALDH1A1 block 25µM (no result: Lamin A splicing)
O=C1/C(=C\c2ccco2)CCC/C1=C\c1ccco1	ALDH1A1 block 5.6µM
C/C(=C\C=C\c1ccccc1)C(=O)c1c(C)cc(C)[nH]c1=O	none (no result: HPGD block)
CCOC(=O)c1ccc(NC(=O)Cn2c(=O)cc(C(F)(F)F)c3c(C)nn(C)c32)cc1	none (no result: KinaseGlo FLuc, HPGD block, IMPase Li cell, ALDH1A1 block)
O=C(CSC1CC(=O)N(c2ccc(C(=O)O)cc2)C1=O)Nc1ccc(Cl)cc1 (stereo not drawn)	Lamin A splicing inconclusive (no result: HPGD block)
C[C@H](CC[C@@H]1OC1(C)C)C1CC[C@H]2[C@@H]3CC=C4C[C@@H](O)CC[C@]4(C)[C@H]3CC[C@]12C (stereo partly drawn)	none (no result: KinaseGlo FLuc, HPGD block, Lamin A splicing)
CC(C)C(NC(=O)c1ccco1)C(=O)OCC(=O)Nc1ccc(C(N)=O)cc1 (stereo not drawn)	ALDH1A1 block inconclusive (no result: HPGD block)
COc1ccc(OC)c(C2C(C(=O)c3sc(C)nc3C)=C(O)C(=O)N2CCN2CCOCC2)c1 (stereo not drawn)	none (no result: KinaseGlo FLuc, HPGD block, IMPase Li cell)
COc1ccc(S(=O)(=O)Cc2ccc(C(=O)N3CCN(C(=O)c4ccco4)CC3)o2)cc1	ALDH1A1 block 6µM
CC(=O)Nc1cccc(NC(=O)c2cc(-c3cccnc3)nc3ccc(Br)cc23)c1	IMPase Li cell 11µM
Cn1c(-c2ccc(C(C)(C)C)cc2)n[nH]c1=S	HPGD block inconclusive, ALDH1A1 block 32µM
COc1ccccc1C1C=C(c2ccc(C(C)C)cc2)Nc2nnnn21 (stereo not drawn)	none (no result: KinaseGlo FLuc, HPGD block, IMPase Li cell, ALDH1A1 block)
Nc1ncc(S(=O)(=O)NCc2ccccc2)cn1	none (no result: KinaseGlo FLuc, HPGD block, IMPase Li cell, ALDH1A1 block)
CN(C)c1ccc(/C=N/NC(=O)C2COc3ccccc3O2)o1 (stereo not drawn)	ALDH1A1 block 22µM
Cc1ccc(-n2c(=S)[nH]c3sc4c(c3c2=O)CCC4)cc1	IMPase Li cell 11µM, ALDH1A1 block inconclusive (no result: HPGD block, Lamin A splicing)
COc1ccc(-c2cc(C(=O)O)no2)cc1	HPGD block 14µM, ALDH1A1 block 0.45µM
CN(C)S(=O)(=O)c1ccc(N2CCCC2)c(C(=O)N2CCN(c3ccc([N+](=O)[O-])cc3)CC2)c1	ALDH1A1 block 14µM (no result: HPGD block)
Cc1ccc(CSc2ccc(C(=O)N3CCOCC3)cc2[N+](=O)[O-])cc1	none (no result: HPGD block, Lamin A splicing)
CCN(CC)S(=O)(=O)c1ccc(C(=O)N2CCCCC2)cc1	HPGD block 4µM
O=S(=O)(c1ccccc1)N(C1=NCCS1)S(=O)(=O)c1ccccc1	ALDH1A1 block 8.91µM
COc1cc(C(=O)CCN2CCC(c3ccccc3)C2)cc(OC)c1OC (stereo not drawn)	ALDH1A1 block 0.0398µM
COc1ccc(/C=N/OC(=O)Nc2ccccc2OC)cc1	none (no result: HPGD block)
CC1=CC2=NC(=O)/C(=C\c3ccc(OC(=O)c4ccco4)cc3)C(=N)N2O1	ALDH1A1 block inconclusive (no result: KinaseGlo FLuc, HPGD block, Lamin A splicing)
CN(c1ccc(OCC(=O)N2CCCCC2)cc1)S(=O)(=O)c1cccs1	HPGD block 14µM, Lamin A splicing inconclusive
